Measured values: ChEMBL document CHEMBL1961873, “Compounds: GSK PKIS; Assays: Nanosyn kinase panel” (2012)

Tests used:
[1] = target: Tyrosine-protein kinase CSK (Homo sapiens) (UniProt P41240); conditions: at 1 µM;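 also: each value is an averaged inhibition reading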
[2] = target: T1, Discoidin domain-containing receptor 2 (Homo sapiens) (UniProt Q16832); conditions: at 0.1 µM
T1 sequence (whole entry): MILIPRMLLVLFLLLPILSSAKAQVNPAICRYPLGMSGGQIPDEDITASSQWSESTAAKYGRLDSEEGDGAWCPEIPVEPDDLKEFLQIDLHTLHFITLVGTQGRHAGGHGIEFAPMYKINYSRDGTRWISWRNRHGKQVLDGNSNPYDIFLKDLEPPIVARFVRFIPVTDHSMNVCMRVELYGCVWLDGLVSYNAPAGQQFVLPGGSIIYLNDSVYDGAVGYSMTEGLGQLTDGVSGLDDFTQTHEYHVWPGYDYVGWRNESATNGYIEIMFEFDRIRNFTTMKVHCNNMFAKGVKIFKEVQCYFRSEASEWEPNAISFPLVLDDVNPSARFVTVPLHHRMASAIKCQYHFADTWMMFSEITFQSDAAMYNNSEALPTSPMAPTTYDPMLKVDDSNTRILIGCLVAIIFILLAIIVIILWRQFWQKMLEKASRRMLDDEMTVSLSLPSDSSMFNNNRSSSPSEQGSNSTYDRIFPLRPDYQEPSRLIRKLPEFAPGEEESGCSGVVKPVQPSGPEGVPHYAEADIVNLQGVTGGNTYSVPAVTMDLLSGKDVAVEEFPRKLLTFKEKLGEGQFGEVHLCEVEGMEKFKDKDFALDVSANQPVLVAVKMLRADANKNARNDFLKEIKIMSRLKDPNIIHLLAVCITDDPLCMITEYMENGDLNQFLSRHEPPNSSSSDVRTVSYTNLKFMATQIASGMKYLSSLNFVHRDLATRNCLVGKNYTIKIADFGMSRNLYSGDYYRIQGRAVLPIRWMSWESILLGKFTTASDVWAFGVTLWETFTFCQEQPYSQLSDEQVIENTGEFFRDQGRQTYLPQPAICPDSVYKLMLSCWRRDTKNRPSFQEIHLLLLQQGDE

[3] = target: T1, Discoidin domain-containing receptor 2 (Homo sapiens); conditions: at 1 µM
[4] = target: Epidermal growth factor receptor (Homo sapiens) (UniProt P00533); conditions: at 0.1 µM
[5] = target: Epidermal growth factor receptor (Homo sapiens) (UniProt P00533); conditions: at 1 µM
[6] = test system: Epidermal growth factor receptor (Homo sapiens), P00533 [L858R]; conditions: at 0.1 µM
[7] = test system: Epidermal growth factor receptor (Homo sapiens), P00533 [L858R]; conditions: at 1 µM
[8] = test system: Epidermal growth factor receptor (Homo sapiens), P00533 [L861Q]; conditions: at 0.1 µM
[9] = test system: Epidermal growth factor receptor (Homo sapiens), P00533 [L861Q]; conditions: at 1 µM
[10] = test system: Epidermal growth factor receptor (Homo sapiens), P00533 [T790M]; conditions: at 0.1 µM
[11] = test system: Epidermal growth factor receptor (Homo sapiens), P00533 [T790M]; conditions: at 1 µM
[12] = test system: Epidermal growth factor receptor (Homo sapiens), P00533 [L858R,T790M]; conditions: at 0.1 µM
[13] = test system: Epidermal growth factor receptor (Homo sapiens), P00533 [L858R,T790M]; conditions: at 1 µM
[14] = target: Ephrin type-A receptor 2 (Homo sapiens) (UniProt P29317); conditions: at 0.1 µM
[15] = target: Ephrin type-A receptor 2 (Homo sapiens) (UniProt P29317); conditions: at 1 µM
[16] = target: T2, Ephrin type-A receptor 3 (Homo sapiens) (UniProt P29320); conditions: at 0.1 µM
T2 sequence (whole entry): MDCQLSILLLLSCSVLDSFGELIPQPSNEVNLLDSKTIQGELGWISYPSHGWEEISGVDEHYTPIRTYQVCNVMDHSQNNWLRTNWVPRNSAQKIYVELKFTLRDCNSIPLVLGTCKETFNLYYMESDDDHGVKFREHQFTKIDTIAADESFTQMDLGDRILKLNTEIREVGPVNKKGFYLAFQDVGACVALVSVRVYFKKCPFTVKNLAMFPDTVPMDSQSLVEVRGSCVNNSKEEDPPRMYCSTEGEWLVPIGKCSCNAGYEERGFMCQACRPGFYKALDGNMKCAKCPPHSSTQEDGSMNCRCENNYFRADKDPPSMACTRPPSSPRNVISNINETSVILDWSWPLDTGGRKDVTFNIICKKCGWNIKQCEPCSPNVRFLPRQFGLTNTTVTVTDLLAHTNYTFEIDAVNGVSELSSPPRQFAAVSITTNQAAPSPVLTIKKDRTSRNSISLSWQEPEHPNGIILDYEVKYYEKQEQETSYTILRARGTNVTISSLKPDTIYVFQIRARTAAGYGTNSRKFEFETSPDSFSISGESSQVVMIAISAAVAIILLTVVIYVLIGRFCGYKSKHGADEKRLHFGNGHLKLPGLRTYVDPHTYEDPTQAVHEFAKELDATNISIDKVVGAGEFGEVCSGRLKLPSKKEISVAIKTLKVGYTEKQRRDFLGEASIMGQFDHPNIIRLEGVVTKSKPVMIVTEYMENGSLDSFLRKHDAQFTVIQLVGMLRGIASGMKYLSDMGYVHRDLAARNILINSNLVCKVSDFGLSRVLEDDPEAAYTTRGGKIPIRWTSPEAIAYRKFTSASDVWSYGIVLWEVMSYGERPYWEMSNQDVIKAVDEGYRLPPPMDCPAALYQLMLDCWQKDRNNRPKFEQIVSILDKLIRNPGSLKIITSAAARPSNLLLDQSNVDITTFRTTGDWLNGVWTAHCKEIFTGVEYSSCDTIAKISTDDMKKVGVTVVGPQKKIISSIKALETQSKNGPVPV

[17] = target: T2, Ephrin type-A receptor 3 (Homo sapiens); conditions: at 1 µM
[18] = target: Ephrin type-A receptor 4 (Homo sapiens) (UniProt P54764); conditions: at 0.1 µM
[19] = target: Ephrin type-A receptor 4 (Homo sapiens) (UniProt P54764); conditions: at 1 µM
[20] = target: T3, Ephrin type-B receptor 2 (Homo sapiens) (UniProt P29323); conditions: at 0.1 µM;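 also: reported as mean inhibition of EPHB2, from the GSK PKIS dataset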
T3 sequence (whole entry): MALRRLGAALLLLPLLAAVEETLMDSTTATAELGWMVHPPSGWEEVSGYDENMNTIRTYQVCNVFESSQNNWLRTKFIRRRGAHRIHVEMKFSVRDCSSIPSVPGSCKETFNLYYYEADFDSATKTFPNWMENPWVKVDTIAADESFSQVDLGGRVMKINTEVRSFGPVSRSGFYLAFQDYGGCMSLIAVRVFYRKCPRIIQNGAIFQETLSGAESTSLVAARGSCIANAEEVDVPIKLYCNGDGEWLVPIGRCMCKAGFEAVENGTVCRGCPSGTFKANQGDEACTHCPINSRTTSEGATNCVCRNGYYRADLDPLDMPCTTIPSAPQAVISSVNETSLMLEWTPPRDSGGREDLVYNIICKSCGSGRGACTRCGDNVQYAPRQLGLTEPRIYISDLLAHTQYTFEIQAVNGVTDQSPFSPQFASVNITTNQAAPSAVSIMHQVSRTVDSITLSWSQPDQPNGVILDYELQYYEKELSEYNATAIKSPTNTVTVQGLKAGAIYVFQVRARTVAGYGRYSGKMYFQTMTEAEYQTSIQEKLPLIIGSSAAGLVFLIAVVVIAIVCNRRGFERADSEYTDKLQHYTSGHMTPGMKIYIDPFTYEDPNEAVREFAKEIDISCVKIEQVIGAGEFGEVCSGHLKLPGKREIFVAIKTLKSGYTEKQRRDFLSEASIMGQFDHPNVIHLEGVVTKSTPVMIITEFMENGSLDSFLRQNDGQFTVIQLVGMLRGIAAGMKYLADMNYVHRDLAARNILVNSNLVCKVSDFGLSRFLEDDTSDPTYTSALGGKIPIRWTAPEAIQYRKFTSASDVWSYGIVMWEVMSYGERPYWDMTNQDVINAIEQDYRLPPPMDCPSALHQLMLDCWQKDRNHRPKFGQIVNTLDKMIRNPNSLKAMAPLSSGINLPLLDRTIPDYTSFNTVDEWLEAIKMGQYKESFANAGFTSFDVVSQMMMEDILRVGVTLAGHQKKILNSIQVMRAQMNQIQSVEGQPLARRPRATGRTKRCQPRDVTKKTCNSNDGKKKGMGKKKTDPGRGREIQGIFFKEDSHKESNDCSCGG

Ephrin type-A receptor 2 (Homo sapiens), sequence (P29317 whole entry): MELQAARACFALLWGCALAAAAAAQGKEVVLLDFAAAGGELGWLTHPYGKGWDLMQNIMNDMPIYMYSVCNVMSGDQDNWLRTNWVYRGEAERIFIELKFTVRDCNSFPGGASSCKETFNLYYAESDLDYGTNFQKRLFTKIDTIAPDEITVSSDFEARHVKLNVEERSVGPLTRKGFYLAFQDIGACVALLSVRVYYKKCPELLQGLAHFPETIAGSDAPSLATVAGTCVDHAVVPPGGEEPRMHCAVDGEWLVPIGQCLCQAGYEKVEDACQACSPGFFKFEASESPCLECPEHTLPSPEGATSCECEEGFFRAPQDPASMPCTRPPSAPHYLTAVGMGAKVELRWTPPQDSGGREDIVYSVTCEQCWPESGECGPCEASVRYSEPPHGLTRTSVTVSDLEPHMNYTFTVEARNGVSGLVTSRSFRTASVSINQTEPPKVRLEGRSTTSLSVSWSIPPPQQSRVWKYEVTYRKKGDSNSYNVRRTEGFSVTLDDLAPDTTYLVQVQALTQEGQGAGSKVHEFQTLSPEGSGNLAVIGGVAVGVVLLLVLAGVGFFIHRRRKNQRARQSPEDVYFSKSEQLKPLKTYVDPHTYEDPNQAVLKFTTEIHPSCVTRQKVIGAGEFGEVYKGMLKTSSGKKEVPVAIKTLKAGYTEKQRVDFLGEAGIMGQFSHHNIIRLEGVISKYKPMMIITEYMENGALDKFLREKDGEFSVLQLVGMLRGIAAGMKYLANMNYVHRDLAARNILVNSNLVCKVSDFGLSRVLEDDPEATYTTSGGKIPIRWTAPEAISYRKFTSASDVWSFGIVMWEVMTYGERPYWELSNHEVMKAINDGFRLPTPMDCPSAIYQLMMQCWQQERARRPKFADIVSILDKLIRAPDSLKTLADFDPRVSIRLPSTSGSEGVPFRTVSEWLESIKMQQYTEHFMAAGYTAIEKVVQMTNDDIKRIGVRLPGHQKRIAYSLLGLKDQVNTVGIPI
Ephrin type-A receptor 4 (Homo sapiens), sequence (P54764 whole entry): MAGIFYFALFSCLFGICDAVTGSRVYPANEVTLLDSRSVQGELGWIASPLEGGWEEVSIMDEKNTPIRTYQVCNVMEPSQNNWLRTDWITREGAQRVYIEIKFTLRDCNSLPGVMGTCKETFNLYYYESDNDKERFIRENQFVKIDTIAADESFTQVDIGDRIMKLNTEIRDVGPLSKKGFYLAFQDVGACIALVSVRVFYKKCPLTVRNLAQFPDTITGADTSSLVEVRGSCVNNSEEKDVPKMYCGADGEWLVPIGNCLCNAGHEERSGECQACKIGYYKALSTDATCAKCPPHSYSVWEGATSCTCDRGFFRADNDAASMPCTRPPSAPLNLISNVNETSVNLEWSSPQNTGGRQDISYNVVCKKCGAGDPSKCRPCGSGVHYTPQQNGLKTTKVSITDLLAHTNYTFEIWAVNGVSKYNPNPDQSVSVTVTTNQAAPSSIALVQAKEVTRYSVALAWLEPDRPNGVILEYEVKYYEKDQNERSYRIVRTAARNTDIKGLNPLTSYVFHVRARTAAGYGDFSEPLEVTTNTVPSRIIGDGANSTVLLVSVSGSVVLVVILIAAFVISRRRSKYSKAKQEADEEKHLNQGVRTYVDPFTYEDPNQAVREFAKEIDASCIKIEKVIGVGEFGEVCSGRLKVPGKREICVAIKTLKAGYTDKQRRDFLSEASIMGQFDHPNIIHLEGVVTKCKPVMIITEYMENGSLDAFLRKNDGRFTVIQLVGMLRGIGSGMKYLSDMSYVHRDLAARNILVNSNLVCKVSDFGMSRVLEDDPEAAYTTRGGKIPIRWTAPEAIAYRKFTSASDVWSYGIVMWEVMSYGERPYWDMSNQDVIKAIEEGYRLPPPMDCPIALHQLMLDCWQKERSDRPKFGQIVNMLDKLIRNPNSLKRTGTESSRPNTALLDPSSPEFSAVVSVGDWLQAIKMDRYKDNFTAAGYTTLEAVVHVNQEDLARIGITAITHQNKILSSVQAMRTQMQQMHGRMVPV
Epidermal growth factor receptor (Homo sapiens), P00533 [L861Q], sequence (P00533 whole entry L861Q): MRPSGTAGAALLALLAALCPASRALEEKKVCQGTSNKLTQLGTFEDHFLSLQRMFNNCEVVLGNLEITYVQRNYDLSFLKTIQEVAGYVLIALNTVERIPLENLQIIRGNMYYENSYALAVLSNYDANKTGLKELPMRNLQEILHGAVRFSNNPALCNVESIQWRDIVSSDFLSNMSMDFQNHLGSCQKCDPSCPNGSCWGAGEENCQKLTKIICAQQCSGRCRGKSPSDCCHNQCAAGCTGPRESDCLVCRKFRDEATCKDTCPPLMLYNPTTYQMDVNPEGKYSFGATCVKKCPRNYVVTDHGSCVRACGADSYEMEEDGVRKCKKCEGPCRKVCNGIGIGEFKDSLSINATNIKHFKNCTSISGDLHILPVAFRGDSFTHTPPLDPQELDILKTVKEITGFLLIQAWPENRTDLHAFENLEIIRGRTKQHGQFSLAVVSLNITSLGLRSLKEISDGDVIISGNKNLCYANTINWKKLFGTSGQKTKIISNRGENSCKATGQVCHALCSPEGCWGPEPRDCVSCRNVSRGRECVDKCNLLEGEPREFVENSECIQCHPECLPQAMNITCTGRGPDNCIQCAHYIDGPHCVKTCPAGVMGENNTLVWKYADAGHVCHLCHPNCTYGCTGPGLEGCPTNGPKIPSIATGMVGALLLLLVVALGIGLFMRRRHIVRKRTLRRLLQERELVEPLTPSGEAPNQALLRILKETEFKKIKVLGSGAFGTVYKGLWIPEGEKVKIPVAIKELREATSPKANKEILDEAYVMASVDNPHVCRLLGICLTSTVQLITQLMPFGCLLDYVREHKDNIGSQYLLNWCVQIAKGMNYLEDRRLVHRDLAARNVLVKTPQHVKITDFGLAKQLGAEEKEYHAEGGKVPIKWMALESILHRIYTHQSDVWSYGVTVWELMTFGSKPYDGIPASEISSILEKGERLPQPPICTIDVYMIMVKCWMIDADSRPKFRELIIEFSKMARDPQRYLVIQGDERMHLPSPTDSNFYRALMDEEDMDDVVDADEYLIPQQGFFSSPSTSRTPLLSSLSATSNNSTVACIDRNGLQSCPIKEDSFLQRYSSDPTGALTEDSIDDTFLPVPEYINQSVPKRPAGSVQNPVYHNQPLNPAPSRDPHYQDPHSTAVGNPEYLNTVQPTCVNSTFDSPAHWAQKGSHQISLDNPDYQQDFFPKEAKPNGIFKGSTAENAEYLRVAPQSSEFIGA
Epidermal growth factor receptor (Homo sapiens), P00533 [L858R], sequence (P00533 whole entry L858R): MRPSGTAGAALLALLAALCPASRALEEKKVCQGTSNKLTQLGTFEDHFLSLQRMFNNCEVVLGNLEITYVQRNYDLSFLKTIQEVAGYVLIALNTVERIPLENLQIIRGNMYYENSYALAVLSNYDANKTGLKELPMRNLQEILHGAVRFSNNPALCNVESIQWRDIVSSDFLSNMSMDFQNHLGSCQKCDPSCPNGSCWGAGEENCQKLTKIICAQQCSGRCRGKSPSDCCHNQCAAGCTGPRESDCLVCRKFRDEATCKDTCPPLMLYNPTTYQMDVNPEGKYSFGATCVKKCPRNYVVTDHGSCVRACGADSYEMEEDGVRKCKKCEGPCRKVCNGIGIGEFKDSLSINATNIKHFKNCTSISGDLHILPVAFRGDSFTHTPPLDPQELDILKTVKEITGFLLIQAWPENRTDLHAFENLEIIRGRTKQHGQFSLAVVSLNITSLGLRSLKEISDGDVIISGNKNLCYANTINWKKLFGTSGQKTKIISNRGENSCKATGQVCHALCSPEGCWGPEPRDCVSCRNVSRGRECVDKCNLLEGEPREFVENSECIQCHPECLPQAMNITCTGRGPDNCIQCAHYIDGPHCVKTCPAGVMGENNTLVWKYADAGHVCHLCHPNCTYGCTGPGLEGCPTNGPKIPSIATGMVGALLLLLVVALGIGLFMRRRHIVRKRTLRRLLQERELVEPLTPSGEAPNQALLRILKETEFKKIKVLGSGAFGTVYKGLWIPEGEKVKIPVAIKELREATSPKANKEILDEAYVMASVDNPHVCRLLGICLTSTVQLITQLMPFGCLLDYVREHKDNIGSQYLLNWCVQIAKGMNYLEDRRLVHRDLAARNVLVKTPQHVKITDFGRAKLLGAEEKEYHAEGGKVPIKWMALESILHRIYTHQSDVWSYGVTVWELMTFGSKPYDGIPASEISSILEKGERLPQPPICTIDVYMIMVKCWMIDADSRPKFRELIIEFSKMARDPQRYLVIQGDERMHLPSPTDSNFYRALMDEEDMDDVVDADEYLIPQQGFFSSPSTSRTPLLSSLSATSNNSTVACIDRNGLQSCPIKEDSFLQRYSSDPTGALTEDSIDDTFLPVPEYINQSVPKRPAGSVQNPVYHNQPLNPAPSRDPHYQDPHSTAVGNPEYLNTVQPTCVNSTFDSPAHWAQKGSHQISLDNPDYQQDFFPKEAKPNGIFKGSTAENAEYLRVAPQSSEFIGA
Tyrosine-protein kinase CSK (Homo sapiens), sequence (P41240 2-450 limits assumed): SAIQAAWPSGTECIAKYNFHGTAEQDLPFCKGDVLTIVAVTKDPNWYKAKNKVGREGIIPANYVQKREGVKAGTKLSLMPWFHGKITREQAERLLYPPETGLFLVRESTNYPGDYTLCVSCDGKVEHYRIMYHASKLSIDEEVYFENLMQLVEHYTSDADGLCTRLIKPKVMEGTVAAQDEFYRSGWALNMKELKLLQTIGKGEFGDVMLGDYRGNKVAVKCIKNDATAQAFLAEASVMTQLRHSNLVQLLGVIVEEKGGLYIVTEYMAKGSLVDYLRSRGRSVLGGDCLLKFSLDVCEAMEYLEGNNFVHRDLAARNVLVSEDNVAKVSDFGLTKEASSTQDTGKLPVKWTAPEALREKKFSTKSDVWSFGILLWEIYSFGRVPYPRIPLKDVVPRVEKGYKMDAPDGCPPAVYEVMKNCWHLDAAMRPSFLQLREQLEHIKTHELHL

Structure (SMILES)	inhibition [1] [%]	inhibition [2] [%]	inhibition [3] [%]	inhibition [4] [%]	inhibition [5] [%]	inhibition [6] [%]	inhibition [7] [%]	inhibition [8] [%]	inhibition [9] [%]	inhibition [10] [%]	inhibition [11] [%]	inhibition [12] [%]	inhibition [13] [%]	inhibition [14] [%]	inhibition [15] [%]	inhibition [16] [%]	inhibition [17] [%]	inhibition [18] [%]	inhibition [19] [%]	inhibition [20] [%]
C[C@@H](Oc1cc(-n2cnc3ccc(OC4CCN(C)CC4)cc32)sc1C(N)=O)c1ccccc1Cl	5.07	1.72	4.56	0.49	3.58	1.45	3.56	2.71	4.46	0.91	1.48	1.1	6.15	-2.62	-3.66	-0.17	-0.53	7.06	9.83	7.8
Nc1nccc(-c2c(-c3ccc(F)cc3)ncn2C2CCC(O)CC2)n1 (centres undefined)	-0.86	-0.26	13.3	4.04	35.7	18.4	76.8	4.44	33.2	-1.86	0.86	1.94	15.4	0.36	2.11	-4.93	-1.48	-4.75	14.5	7.37
O=C1Nc2ccccc2/C1=C/Nc1ccc(-n2cncn2)cc1	7.33	-0.37	0.37	4.22	4.08	2.81	4.05	3.11	4.38	2.21	4.3	2.89	1.3	1.55	1.91	2.74	4.04	4.98	12.3	3.5
CN(C)c1ccc2c(c1)/C(=C/Nc1ccc(S(N)(=O)=O)cc1)C(=O)N2	0.76	1.03	2.54	9.33	11.9	1.25	5.83	1.24	2.51	0.31	0.66	0.14	6.28	-2.54	-2.52	2.63	3.13	-0.17	1.13	3.5
Cc1ccc(C(=O)NC(C)C)cc1-c1ccc(C(=O)NCC2CC2)cc1	–	-0.36	0.09	0.3	1.34	-1.62	-1.21	-0.86	-2.64	-0.77	-3.61	-2.78	-0.98	-1.78	-2.07	-7.27	-6.99	-6.17	-6.72	-9.67
COc1ccc2ncn(-c3cc(O[C@H](C)c4ccccc4Cl)c(C(N)=O)s3)c2c1	4.14	1.2	0.87	-5.57	-2.35	0.76	6.08	3.26	1.91	1.16	1.63	1.69	4.57	-1.86	-2.71	-1.12	1.39	6.03	9.66	6.75
COc1cc(N2CCN(C(C)C)CC2)ccc1Nc1nc(Nc2ccc(F)cc2C(=O)NC[C@@H](O)CO)c2cc[nH]c2n1	6.92	0.31	1.21	-0.53	0.84	0.89	11.2	5.68	8.58	4.54	25.8	11.9	60.2	-2.5	-3.57	0.19	-0.58	9.3	12.5	3.1
NS(=O)(=O)c1ccc(N/N=C2\C(=O)Nc3ccc(-c4cnco4)cc32)cc1	4.17	1.59	2.15	9.52	12.9	2.54	6.44	2.45	4.95	0.19	1.56	-2.11	5.42	-5.84	-4.92	-2.34	0.23	5.13	10.8	6.73
